SMILES strings stand for the structures. In all, about 320,000 compounds went through this assay and about 2,100 (0.66%) were called active. Roughly 53% stayed inconclusive and do not appear here. The call rests on the fitted dose curve; in most records, active means well fitted inhibition curve with a large enough effect in the signal ratio, with a control signal flat (not every such curve was filed as active); inconclusive means small, poorly fitted or top-dose-only effect, or effect the other way, or a change in a side signal; inactive means flat fitted curve, though single readings scatter; the % refers to the signal ratio. What follows is part of a selection rich in actives, with near analogues and random picks from the rest.
Potency means the concentration at half of the fitted maximal effect.

The nature of the assay: qHTS Assay for Lipid Storage Modulators in Drosophila S3 Cells.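 On cell number change: cells counted by Cell Tracker Red CMTPX staining in the red channel.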 On lipid storage change, negative = inhibition: on the % scale 0 is the no-effect control and ±100 the full control effect. To be noted: BODIPY lipid droplet fluorescence, 18-24 h, cells fed with added oleic acid; cell number change: measured here: cell count max response; series mostly up to 46.1 µM; lipid storage change, negative = inhibition: at the top concentration. In a few lines: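 Laser-scanning cytometry quantifies lipid droplet accumulation (500–530 nm total intensity; droplet/cell object ratio) in oleic acid-fed (400 uM added) Drosophila S3 cells treated with a concentration series. 20 uM Triacsin C defined 100% inhibition.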
Take `CSCCNC(=O)Nc1c(-c2c(Cl)cccc2Cl)noc1C`: the “lipid storage change, negative = inhibition” value was 2.52% (inactive).
On to `O=C(COc1ccc([N+](=O)[O-])cc1)Nc1ccc(NC(=O)c2ccccc2)cc1`, for which the “lipid storage change, negative = inhibition” value was 8.49% (inactive) and the cell number change is -8.36%.
Take `CNNC(=S)NC1CC2CC1C1C=CCC21` (stereo not drawn): the “lipid storage change, negative = inhibition” value was 14.9% (inactive) and the cell number change came to 17.5%.
In the case of `CC(C)NC(=O)CCCOc1ccc(Cl)cc1Cl`, the “lipid storage change, negative = inhibition” value was 2.67% (inactive) and the cell number change was 5.02%.
The like results for `CC(C)[C@H](NC(=O)NC1CCN(Cc2ccccc2)CC1)C(=O)O` were, in that order, -6.91% (inactive) and 11.2%.
Regarding `CC(=O)c1c(C)[nH]c(C(=O)OCCCCN2C(=O)c3ccccc3C2=O)c1C`, the Potency is 0.58 µM (active) and the cell number change is -18.3%.
For `Cc1nc(N2CCCCC2)c2c(-c3cccs3)csc2n1`, the “lipid storage change, negative = inhibition” value was 2.23% (inactive) and the cell number change was 4.97%.
As to `Cc1cccc(-c2nnc(SCC(=O)O)n2Cc2ccccc2)c1`, the “lipid storage change, negative = inhibition” value is 6.73% (inactive) and the cell number change was -0.739%.
In the case of `O=C(c1ccccc1Br)N1CCCC(c2nc(-c3cccs3)no2)C1` (stereo not drawn), the compound was classed as inactive.
As for `O=[N+]([O-])c1ccccc1S(=O)(=O)N1CCCCC1`, the Potency was 3.66 µM (active).
As for `Cc1ccc(-c2ccc(S(=O)(=O)NCc3ccco3)cc2)cc1`, the “lipid storage change, negative = inhibition” value is 12.3% (inactive) and the cell number change was 2.5%.
With `CCC1CN(C(=O)N2CCC(C(=O)NCc3cc(OC)c(OC)c(OC)c3)CC2)c2ccccc2O1` (stereo not drawn), the compound was classed as inactive and the cell number change was -18%.
Turning to `Cc1nn(C(C)C(=O)NC2C(=O)N3C(C(=O)O)=C(CSc4nnnn4C)CSC23)cc1Cl` (stereo not drawn), the “lipid storage change, negative = inhibition” value was 6.33% (inactive) and the cell number change was determined as -1.98%.
As for `COc1ccc(N2C(=O)CSC2c2ccccc2)cc1` (stereo not drawn), the “lipid storage change, negative = inhibition” value was 3.7% (inactive) and the cell number change is 14.6%.
Take `CSc1nnc(-c2sc3cc(Cl)ccc3c2Cl)n1C`: the Potency is 23.1 µM (active) and the cell number change was -10.5%.
For the compound `O=C(CCC(=O)N(CC(=O)NC1CCCC1)Cc1ccccc1)Nc1nccs1`, the Potency is 3.66 µM (active) and the cell number change was 6.76%.
Consider `Cc1ccc2c(COC(=O)c3ccccc3Cl)cc(=O)oc2c1`, for which the Potency is 1.64 µM (active) and the cell number change is 0.403%.
For `O=C(O)COc1c(-c2ccc(Cl)cc2)oc2ccccc2c1=O`, the “lipid storage change, negative = inhibition” value is -2.1% (inactive) and the cell number change worked out at 7.07%.
Take `O=C(Cn1c(NCCCO)nc2ccccc21)c1ccc(F)cc1`: the compound was called inactive and the cell number change is 11.9%.
On to `Cc1nn(CC(=O)NCc2cccnc2)c(C)c1[N+](=O)[O-]`, for which the call was inactive and the cell number change is 15.3%.
Turning to `CC(C)N1CCc2c(sc(NC(=O)c3ccc(S(=O)(=O)N(C)CC4CCCO4)cc3)c2C(N)=O)C1` (stereo not drawn), the Potency is 7.31 µM (active) and the cell number change worked out at -19.4%.
For the compound `CCOC(=O)C1(CCOC)CCN(Cc2ccc(C3CCCCO3)s2)CC1` (stereo not drawn), the “lipid storage change, negative = inhibition” value is -17.6% (inactive) and the cell number change turned out to be -8.03%.
For `CCCCCNC(=O)c1ccc2c(=O)n(CC3CCCO3)c(=S)[nH]c2c1` (stereo not drawn) the same measures were 3.35% (inactive) and 12.5%.
`Cn1c2c(c(=O)n(C)c1=O)C(NC(=O)c1cccs1)(C(F)(F)F)C(=O)N2` (stereo not drawn): the “lipid storage change, negative = inhibition” value was -10.5% (inactive) and the cell number change is -6.48%.
For `Cc1cccc2sc(NC(=O)C3CSC4(C)CCC(=O)N34)nc12` (stereo not drawn) the same measures were -1.42% (inactive) and 14.2%.
For `CCN(CC)S(=O)(=O)c1ccc(OCC(=O)NC(=O)c2ccccc2OC)c([N+](=O)[O-])c1` the same measures were -8.1% (inactive) and 2.39%.
For the compound `COC(CCN(C)C)(c1ccccc1)c1ccccc1`, the Potency was 0.184 µM (active) and the cell number change stood at -3.67%.
Consider `CN(Cc1ccccc1)CC(O)COc1ccc(CNCCOc2cccnc2)cc1` (stereo not drawn), for which the “lipid storage change, negative = inhibition” value was 9.6% (inactive) and the cell number change stood at 3.58%.
Consider `O=C(Nc1ccccc1)c1ccc(S(=O)(=O)N2CCCCC2)cc1`, for which the “lipid storage change, negative = inhibition” value was 1.31% (inactive) and the cell number change worked out at -9.41%.
For `O=C(OCCCN=C1NS(=O)(=O)c2ccccc21)C1CC(=O)N(c2ccc(Cl)cc2)C1` (stereo not drawn) the same measures were -7.49% (inactive) and -12.2%.
Consider `Cc1cc(Nc2ccc(F)c(F)c2)nc(-c2ccccc2O)n1`, for which the “lipid storage change, negative = inhibition” value was -1.55% (inactive) and the cell number change is -20.3%.
Take `CCOc1ccc(NC(=O)Nc2cc(OCC(F)(F)F)cc(OCC(F)(F)F)c2)cc1`: the Potency was 5.8 µM (active) and the cell number change was -25.7%.
`O=C(NC1CC2CCCC(C1)N2C(=O)Nc1ccccc1)c1ccncc1` (stereo not drawn): the outcome was inactive and the cell number change was found to be 23.5%.
Turning to `NS(=O)(=O)c1ccc(CCNC(=O)C(=O)NCC2OCCN2S(=O)(=O)c2ccc(Cl)cc2)cc1` (stereo not drawn), the “lipid storage change, negative = inhibition” value is 12.9% (inactive) and the cell number change was -8.07%.
Turning to `CCOc1ccc(C(=O)OCC(=O)N2CCCC2)cc1OCC`, the outcome was inactive and the cell number change is -21%.
With `Cc1cc(C)cc(NC(=O)c2ccc([N+](=O)[O-])o2)c1`, the “lipid storage change, negative = inhibition” value was -20.6% (inactive) and the cell number change was -11.8%.
As for `Cc1ccc(/C=C2\Oc3cc(OC(=O)N4CCOCC4)ccc3C2=O)cc1`, the “lipid storage change, negative = inhibition” value is 2.13% (inactive) and the cell number change turned out to be 0.311%.
As for `Cc1nc(-c2ccc(S(=O)(=O)N3CCOCC3)cc2)cs1`, the “lipid storage change, negative = inhibition” value is 4.04% (inactive).
Consider `COc1cccc(OC)c1C(=O)NC(C)c1ccccc1` (stereo not drawn), for which the “lipid storage change, negative = inhibition” value is 2.45% (inactive) and the cell number change is 0.137%.
For `CCCC(C)n1[nH]c(=O)cc1N` (stereo not drawn) the same measures were 2.48% (inactive) and 0.134%.
Take `O=C1/C(=C/c2ccco2)CCC1C1CCCC1` (stereo not drawn): the “lipid storage change, negative = inhibition” value was 0.768% (inactive) and the cell number change came to -18.8%.
Consider `CCN1CCN(C(=S)c2ccc(Br)cc2)CC1`, for which the “lipid storage change, negative = inhibition” value is -3.85% (inactive) and the cell number change is -1.28%.
The like results for `CCOC(=O)C1CCCN(C(=O)c2cc(S(=O)(=O)Nc3ccccc3OC)ccc2C)C1` (stereo not drawn) were, in that order, 7.98% (inactive) and 12%.
Regarding `O=C(Nc1cc(=O)[nH]c2ncnn12)c1ccccc1`, the “lipid storage change, negative = inhibition” value was 5.81% (inactive) and the cell number change is -8.14%.
The like results for `O=C(Cc1ccccc1)Nc1nc2ccccc2s1` were, in that order, -4.4% (inactive) and -15.5%.
Turning to `CC(NS(=O)(=O)c1ccc(CCC(=O)NCc2cccnc2)cc1)c1ccccc1` (stereo not drawn), the “lipid storage change, negative = inhibition” value is 0.909% (inactive) and the cell number change was -3.81%.

The record behind these values is PubChem BioAssay AID2685 (National Center for Advancing Translational Sciences (NCATS), 2010).
